This note sets out measurements from PubChem BioAssay (EPA / NIEHS).

The nature of experiment [1]: BSK_SAg_Proliferation: Cell Proliferation Assessment in the BioMAP Diversity Plus: SAg Assay (AID 2283095).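 Also: relative cell number as total protein by SRB absorbance in sub-confluent culture.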 The conditions noted are these: primary human HUVEC with PBMC. In a few lines: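 Absorbance of sulforhodamine B at 560 nm reports total protein in a human vascular endothelial/PBMC co-culture after 96 h chemical exposure. Gain or loss of signal is fitted in both directions against DMSO.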

Experiment [2] in a line: BSK_SAg_SRB: Viability Assessment in the BioMAP Diversity Plus: SAg Assay (AID 2283096).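 Also: cells read one day after compound addition; hits may be either gain or loss of signal compared with DMSO.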 Particulars: primary human HUVEC with PBMC. In short, it runs like this: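 Compounds were added to a human vascular co-culture of umbilical vein endothelium and PBMC. After 24 h, parallel cultures were fixed with 10% TCA, stained with 0.1% sulforhodamine B and read at 560 nm. Gain or loss of signal was fitted relative to DMSO.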

Experiment [3] deals with human CYP19A1, CYP19A1 (gene 1588) (UniProt P11511). The experiment can be described thus: NVS_ADME_hCYP19A1: NovaScreen (NVS) CYP450-related Enzyme Activity (ADME) Assay for human CYP19A1 (AID 2283098; active = hit-call score of the fitted dose curve at least 0.9, where 1 is the maximum). In short, it runs like this:
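Fluorescence intensity read-out; activity taken as signal loss relative to acetonitrile vehicle. Extracted enzyme, specific substrate, no cells, 0.5 h exposure. Duplicate single-point screen at 10 uM, then concentration–response follow-up for actives.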

The target in experiment [4] is human CYP2D6, CYP2D6 (gene 1565) (UniProt P10635). Put plainly: NVS_ADME_hCYP2D6: NovaScreen (NVS) CYP450-related Enzyme Activity (ADME) Assay for human CYP2D6 (AID 2283107; active = hit-call score of the fitted dose curve at least 0.9, where 1 is the maximum). In short, it runs like this:
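Cell-free assay using recombinant human CYP2D6 expressed in insect cells, with a fluorogenic substrate read after 1 h. Primary screen in duplicate at 10 uM; actives followed up in concentration series. Loss of signal fitted relative to acetonitrile.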

Experiment [5] has as its target human CYP2C9, CYP2C9 (gene 1559) (UniProt P11712). Put plainly: NVS_ADME_hCYP2C9: NovaScreen (NVS) CYP450-related Enzyme Activity (ADME) Assay for human CYP2C9 (AID 2283108; active = hit-call score of the fitted dose curve at least 0.9, where 1 is the maximum). In short, it runs like this:
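Recombinant human CYP2C9 expressed in SF9 cells, fluorogenic substrate, fluorescence read 0.75 h after dosing. Chemicals first run in duplicate at 10 uM, with actives followed in concentration series; loss of signal versus acetonitrile baseline.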

The target of experiment [6] is Cytochrome P450 3A4 (Homo sapiens) (UniProt P08684). The experiment can be described thus: NVS_ADME_hCYP3A4: NovaScreen (NVS) CYP450-related Enzyme Activity (ADME) Assay for human CYP3A4 (AID 2283110; active = hit-call score of the fitted dose curve at least 0.9, where 1 is the maximum). In short, it runs like this: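 Recombinant CYP3A4 from insect cells, fluorescence enzyme read-out, 0.33 h after chemical addition. Acetonitrile = negative control/baseline. Primary HTS: 10 uM in duplicate; actives re-tested in concentration series.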

Results filed as inconclusive are left out. Active and inactive are the calls of the source. The calls were made as follows, unless noted: active = hit-call score of the fitted dose curve at least 0.9, where 1 is the maximum; inactive = score below 0.9.

Sequence of human CYP19A1, CYP19A1 (gene 1588) (P11511 whole entry, looked up): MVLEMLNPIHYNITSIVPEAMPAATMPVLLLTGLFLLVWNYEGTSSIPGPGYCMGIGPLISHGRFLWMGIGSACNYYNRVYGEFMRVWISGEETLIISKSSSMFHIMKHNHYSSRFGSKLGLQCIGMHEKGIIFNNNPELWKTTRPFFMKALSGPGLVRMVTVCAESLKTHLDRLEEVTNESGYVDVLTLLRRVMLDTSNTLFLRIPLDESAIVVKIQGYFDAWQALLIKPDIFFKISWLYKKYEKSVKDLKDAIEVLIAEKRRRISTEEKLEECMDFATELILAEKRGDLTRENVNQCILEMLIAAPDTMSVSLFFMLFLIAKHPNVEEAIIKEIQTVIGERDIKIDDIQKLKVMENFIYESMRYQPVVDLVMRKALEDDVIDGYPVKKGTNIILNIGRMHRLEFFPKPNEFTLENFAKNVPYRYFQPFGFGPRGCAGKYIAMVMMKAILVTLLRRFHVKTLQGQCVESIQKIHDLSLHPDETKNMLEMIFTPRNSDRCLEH
Sequence of Cytochrome P450 3A4 (Homo sapiens) (P08684 whole entry, looked up): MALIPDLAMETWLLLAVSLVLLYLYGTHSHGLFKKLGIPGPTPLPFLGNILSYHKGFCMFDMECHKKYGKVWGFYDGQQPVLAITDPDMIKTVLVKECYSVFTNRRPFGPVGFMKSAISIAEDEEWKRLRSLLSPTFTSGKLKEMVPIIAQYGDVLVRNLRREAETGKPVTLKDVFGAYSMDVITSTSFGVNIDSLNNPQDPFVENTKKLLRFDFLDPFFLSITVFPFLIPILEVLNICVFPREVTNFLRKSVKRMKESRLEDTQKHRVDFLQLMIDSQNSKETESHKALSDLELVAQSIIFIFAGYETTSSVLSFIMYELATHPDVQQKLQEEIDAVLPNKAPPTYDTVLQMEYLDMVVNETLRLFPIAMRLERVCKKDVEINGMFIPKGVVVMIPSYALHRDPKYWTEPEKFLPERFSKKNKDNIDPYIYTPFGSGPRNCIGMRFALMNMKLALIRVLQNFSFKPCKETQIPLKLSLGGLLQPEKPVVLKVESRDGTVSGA
Sequence of human CYP2D6, CYP2D6 (gene 1565) (P10635 whole entry, looked up): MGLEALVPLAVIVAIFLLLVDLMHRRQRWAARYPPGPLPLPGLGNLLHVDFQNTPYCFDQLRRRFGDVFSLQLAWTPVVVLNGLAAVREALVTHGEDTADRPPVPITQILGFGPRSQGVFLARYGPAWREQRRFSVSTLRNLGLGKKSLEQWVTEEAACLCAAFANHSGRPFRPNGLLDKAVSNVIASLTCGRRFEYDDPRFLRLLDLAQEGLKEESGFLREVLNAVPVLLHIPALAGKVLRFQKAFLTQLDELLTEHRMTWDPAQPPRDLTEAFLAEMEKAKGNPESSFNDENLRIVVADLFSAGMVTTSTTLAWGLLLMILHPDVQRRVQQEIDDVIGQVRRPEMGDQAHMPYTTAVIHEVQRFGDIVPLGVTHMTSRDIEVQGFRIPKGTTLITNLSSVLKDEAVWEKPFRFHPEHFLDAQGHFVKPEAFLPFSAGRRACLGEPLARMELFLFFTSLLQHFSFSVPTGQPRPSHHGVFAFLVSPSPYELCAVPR
Sequence of human CYP2C9, CYP2C9 (gene 1559) (P11712 whole entry, looked up): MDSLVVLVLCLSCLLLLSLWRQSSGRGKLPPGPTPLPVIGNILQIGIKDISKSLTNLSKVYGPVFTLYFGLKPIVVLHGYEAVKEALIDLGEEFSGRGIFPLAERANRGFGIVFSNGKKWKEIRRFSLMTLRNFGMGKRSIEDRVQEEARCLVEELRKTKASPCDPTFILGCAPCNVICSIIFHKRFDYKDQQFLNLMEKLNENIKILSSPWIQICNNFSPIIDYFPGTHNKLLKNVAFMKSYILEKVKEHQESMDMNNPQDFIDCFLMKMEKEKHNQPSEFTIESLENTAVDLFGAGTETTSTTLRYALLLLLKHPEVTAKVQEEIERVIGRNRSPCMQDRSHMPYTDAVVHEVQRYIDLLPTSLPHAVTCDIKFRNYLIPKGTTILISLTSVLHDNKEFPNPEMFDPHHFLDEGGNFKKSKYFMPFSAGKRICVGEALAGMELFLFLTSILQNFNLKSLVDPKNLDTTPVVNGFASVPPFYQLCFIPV

Consider `COC(=O)CCCC(=O)OC`, for which the outcome in experiment [1] and in experiment [2] was inactive.
Consider `NC=O`, for which the result in experiment [1] and in experiment [2] was inactive.
For the molecule `CCCCCCCCCCCCCCOS(=O)(=O)O`, the result in experiment [1] and in experiment [2] was inactive.
For `CCCCOC(=O)CCCCC(=O)OCCCC`, the result in experiment [1] and in experiment [2] was inactive.
Turning to `O=[Si]=O`, the outcome in experiment [1] and in experiment [2] was inactive.
In general, AC50 refers to the concentration at which the activity in the assay is half-maximal. Turning to `O=C(Oc1ccccc1)c1cccc(C(=O)Oc2ccccc2)c1`, in experiment [1], the concentration at half-maximal activity (AC50) was 24.2 µM (active). In addition, in experiment [2], the result was inactive.
Consider `COc1ccc(OC(F)(F)F)cc1CN[C@H]1CCCN[C@H]1c1ccccc1`, for which the AC50 is 32.6 µM (active) in experiment [1] and 31.1 µM (active) in experiment [2].
For the molecule `CCOCCOCCO`, the outcome in experiment [1] and in experiment [2] was inactive.
Regarding `O=C1c2c(O)cccc2Cc2cccc(O)c21`, the outcome in experiment [1] and in experiment [2] was inactive.
`CC(C)(C)c1ccccc1`: the outcome in experiment [1] and in experiment [2] was inactive.
For the molecule `CCCCC(CC)CO` (configuration not stated), the result in experiment [1] and in experiment [2] was inactive.
`CC(=O)O`: the outcome in experiment [1] and in experiment [2] was inactive.
As for `O=C(O)c1cccnc1`, the outcome in experiment [1] and in experiment [2] was inactive.
Regarding `CCCC(=O)O`, the AC50 in experiment [1] is 33.7 µM (active). The result in experiment [2] was inactive.
Turning to `Cc1occc(=O)c1O`, the result in experiment [1] and in experiment [2] was inactive.
Take `CN(C)CCCN(C)CCCN(C)C`: the result in experiment [1] and in experiment [2] was inactive.
In the case of `CCCCCCCC(=O)OC`, the outcome in experiment [1] and in experiment [2] was inactive.
Consider `CC(C)c1cccc(C(C)C)c1`, for which the result in experiment [1] and in experiment [2] was inactive.
With `CCCCC(CC)COC(=O)CCCCCCCC(=O)OCC(CC)CCCC` (configuration not stated), the result in experiment [1] and in experiment [2] was inactive.
For the molecule `CCCC[C@H]1CN(CC2CCOCC2)C(=O)OC12CCN(C1(C)CCN(C(=O)c3c(C)ncnc3C)CC1)CC2`, the outcome in experiment [1] and in experiment [2] was inactive.
With `CO[C@@H]1COCC[C@@H]1N[C@@H]1CC[C@@](C(=O)N2CCc3ncc(C(F)(F)F)cc3C2)(C(C)C)C1`, the outcome in experiment [1] and in experiment [2] was inactive.
In the case of `CC(C)NCC(O)c1ccc(O)c(O)c1` (configuration not stated), in experiment [1], the AC50 is 24.5 µM (active). Also, in experiment [2], the result was inactive.
Take `CC(=O)O[C@]1(C(C)=O)CC[C@H]2[C@@H]3C=C(Cl)C4=CC(=O)[C@@H]5C[C@@H]5[C@]4(C)[C@H]3CC[C@@]21C`: the outcome in experiment [1] was inactive. The AC50 in experiment [2] is 31.2 µM (active).
`O=NO`: the result in experiment [1] and in experiment [2] was inactive.
Consider `CC(=O)CC(c1ccccc1)c1c(O)c2ccccc2oc1=O` (configuration not stated), for which the result in experiment [1] and in experiment [2] was inactive.
As for `C#CC(O)C(CC)CCCC` (configuration not stated), the outcome in experiment [1] and in experiment [2] was inactive.
As for `Cn1cnc2c1c(=O)[nH]c(=O)n2C`, the result in experiment [1] and in experiment [2] was inactive.
Take `CCCCCCCCCCCCCCCCO`: the result in experiment [1] and in experiment [2] was inactive.
In the case of `c1ccc2occc2c1`, the result in experiment [1] and in experiment [2] was inactive.
Consider `O=C(O)c1[nH]n(-c2ccc(S(=O)(=O)O)cc2)c(=O)c1N=Nc1ccc(S(=O)(=O)O)cc1`, for which the result in experiment [1] and in experiment [2] was inactive.
For `CC1=C(C)S(=O)(=O)CCS1(=O)=O`, the result in experiment [1] and in experiment [2] was inactive.
Turning to `CCCCCCC(C=O)=Cc1ccccc1`, the half-maximal activity concentration (AC50) in experiment [1] is 34.9 µM (active); in experiment [2] it was 35.3 µM (active). Also, the result in experiment [3] was inactive.
Regarding `Oc1ccc(O)cc1`, the half-maximal activity concentration (AC50) in experiment [1] was 7.06 µM (active). The result in experiment [2] was inactive.
As to `O=C1NC(=O)C(c2ccccc2)(c2ccccc2)N1`, the outcome in experiment [1] and in experiment [2] was inactive.
Take `C/C=C/C=C/C(=O)O`: the result in experiment [1], in experiment [2] and in experiment [3] was inactive.
Take `Cc1ccc(C(C)(C)C)c(O)c1`: the result in experiment [1] and in experiment [2] was inactive.
Consider `O=Cc1ccccc1C=O`, for which the outcome in experiment [1] and in experiment [2] was inactive.
As for `COC(=O)CCC(=O)OC`, the outcome in experiment [1] and in experiment [2] was inactive.
For the molecule `Cc1cc(SC2=C(O)C[C@@](CCc3ccc(N)cc3)(C(C)C)OC2=O)c(C(C)(C)C)cc1CO`, the outcome in experiment [1], in experiment [2] and in experiment [3] was inactive.
Take `CC(C)COC(=O)CCCCC(=O)OCC(C)C`: the result in experiment [1] and in experiment [2] was inactive.
`O=C(N[C@@H](c1ccccc1)[C@@H]1CCCCN1)c1cccc(C(F)(F)F)c1Cl`: the AC50 in experiment [1] is 14.4 µM (active); in experiment [2], 26.5 µM (active); in experiment [4], 1.06 µM (active); in experiment [5], 3.27 µM (active). The molecule was called inactive in experiment [3] and in experiment [6].
For the molecule `NCCOCCOCCN`, the result in experiment [1] and in experiment [2] was inactive.
Take `Nc1nc(Cl)nc2c1ncn2[C@H]1C[C@H](O)[C@@H](CO)O1`: the concentration at half-maximal activity (AC50) was 0.147 µM (active) in experiment [1] and 0.554 µM (active) in experiment [2]. Also, the result in experiment [3] was inactive.
With `O=C1O[C@H]([C@H](O)CO)C(O)=C1O`, the AC50 in experiment [1] is 12 µM (active). In addition, the outcome in experiment [2] was inactive.
As to `O=C(O)CC(O)(CC(=O)O)C(=O)O`, the result in experiment [1] and in experiment [2] was inactive.
In the case of `N[C@@H](Cc1c[nH]c2ccccc12)C(=O)O`, the result in experiment [1] and in experiment [2] was inactive.
In the case of `CC(C)c1cccc(C(C)C)c1NC(=O)NS(=O)(=O)c1cc(C(C)(C)O)co1`, the result in experiment [1] and in experiment [2] was inactive.
For the molecule `CS(=O)(=O)c1ccc([C@@H](C[C@H]2CCC(=O)C2)C(=O)Nc2cnccn2)cc1Cl`, the outcome in experiment [1] and in experiment [2] was inactive.
As for `CC(=O)S[C@H](C(=O)N[C@H]1Cc2ccccc2[C@H]2CCC[C@@H](C(=O)O)N2C1=O)C(C)C`, in experiment [1], the AC50 is 7.81 µM (active). Further, the outcome in experiment [2] was inactive.
In the case of `Oc1ccccc1O`, the figures for the concentration at half-maximal activity (AC50) in experiment [1] and in experiment [2] were 24.5 µM (active) and 8.32 µM (active), respectively.
As for `O=C1CCCCC1`, the outcome in experiment [1] and in experiment [2] was inactive.
`C/C=C/c1ccc(OC)cc1`: the outcome in experiment [1] and in experiment [2] was inactive.
With `CC(=O)[C@@]1(O)CC[C@H]2[C@@H]3CCC4=CC(=O)CC[C@]4(C)[C@H]3CC[C@@]21C`, the result in experiment [1] and in experiment [2] was inactive.
As to `Nc1nc(=S)c2[nH]cnc2[nH]1`, the AC50 in experiment [1] is 13.5 µM (active). Besides, the outcome in experiment [2] was inactive.
In the case of `OCC(O)CO`, the outcome in experiment [1] and in experiment [2] was inactive.
For the molecule `CC(N)=O`, the result in experiment [1], in experiment [2] and in experiment [3] was inactive.
As for `OCC(CO)n1cnc(-c2ccc(F)cc2)c1-c1ccnc(Oc2ccccc2)n1`, in experiment [1], the AC50 was 18.1 µM (active). Besides, the outcome in experiment [2] was inactive.
For the molecule `Cc1cn([C@H]2C=C[C@@H](CO)O2)c(=O)[nH]c1=O`, the result in experiment [1] and in experiment [2] was inactive.
For the molecule `C=CCCCCCCCCCCCC`, the result in experiment [1] and in experiment [2] was inactive.
